# Source: PubChem
# In the library only some 12% were active in any assay of this set; here they are far more common.
# Calpain2 inh = blocks pig calpain II enzyme activity | inhibition, % at 16 µM | purified calpain II, fluorogenic peptide substrate, 30 min | 220,000 tested, 0.37% active | AID 1236;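 active = inhibition above about 50%, limit read from the data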
# WT yeast gro inh = growth inhibition of WT yeast, mitochondrial fusion screen | mitochondrial fusion phenotypic screen, WT strain | 190,000 tested, 2.1% active | inhibition, % at 10 µM; in the data active = inhibition above about 58%; tested in S. cerevisiae
# KCC2 mod = modulators of human KCC2 chloride dependent transport | Q9H2X9 | KCC2 cells, thallium flux FluoZin-2 fluorescence | B-score of Tl+ flux slope (higher = more flux/activation; lower = inhibition) at 10 µM | 190,000 tested, 2.2% active | AID 1456;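 active = thallium flux slope and its plate-corrected score both differing from the plate sample mean at a set confidence after two filtering rounds, in either direction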;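 note: slope of fluorescence scaled to starting intensity during 10 to 20 s after thallium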
# ROMK mod = human ROMK K+ channel modulation, primary screen; B-score at 10 µM; 130,000 tested, 2% active; AID 1918; P48048; Tet-inducible ROMK, thallium flux fluorescence; actives lie on both sides;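 active = signal ratio slope over the read window, or its plate-corrected B-score, at least 3 SD from the plate mean, either direction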;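 note: B-score of the F/F0 ratio slope over 7 to 12 s after thallium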
# Target sequence (P48048 whole entry, looked up): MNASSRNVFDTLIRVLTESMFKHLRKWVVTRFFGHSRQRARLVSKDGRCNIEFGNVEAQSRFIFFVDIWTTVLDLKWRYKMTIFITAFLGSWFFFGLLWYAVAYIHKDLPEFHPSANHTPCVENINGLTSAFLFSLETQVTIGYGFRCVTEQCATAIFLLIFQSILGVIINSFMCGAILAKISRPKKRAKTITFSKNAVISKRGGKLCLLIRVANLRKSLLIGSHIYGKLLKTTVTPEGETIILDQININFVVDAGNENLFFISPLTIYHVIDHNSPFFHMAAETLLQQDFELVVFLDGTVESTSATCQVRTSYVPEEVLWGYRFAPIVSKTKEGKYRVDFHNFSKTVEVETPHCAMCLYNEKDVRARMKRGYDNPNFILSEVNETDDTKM
# Lmaj promast = Leishmania major promastigote growth inhibition. Leishmania major promastigotes, resazurin fluorescence viability. inhibition, % at 10 µM. 200,000 tested, 9% active. AID 1063; in the data active = inhibition above about 50%;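 note: promastigotes grown with compound for 44 hours at 28 °C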
# Active calls of the source: *; i = inactive; x = no result shown.
SMILES,Calpain2 inh,WT yeast gro inh,KCC2 mod,ROMK mod,Lmaj promast
C=CCNc1nc(Cl)nc(Nc2ccc([N+](=O)[O-])cc2)n1,-9,3,0.2,-0.12,-1
CN(CC(=O)Nc1nccs1)S(=O)(=O)c1ccc(F)cc1,4,-3,-0.28,x,0
O=C(/C=C/c1ccccc1Cl)c1ccc[nH]1,20,10,-1.2,0.14,74*
CCOc1cc(C(=O)N/N=C/C(Br)=C/c2ccccc2)cc(OCC)c1OCC,-61,-33,-0.42,x,58*
O=C(/C=C(\c1ccccc1)n1cncn1)c1ccccc1,3,-10,0.94,0.49,7
CCOC(=S)SCc1cn2cccc(C)c2n1,-8,-9,-1.1,0.43,16
C/C(=N\Nc1ccc(F)cc1F)c1ccc(Br)s1,-5,-2,1.2,0.38,-4
CCN(CC)CCOCCOc1cc(C)c(Cl)c(C)c1,5,0,-0.089,0.024,99*
Cn1nc(C(C)(C)C)c([N+](=O)[O-])c1C(=O)Nc1cccc2ccccc12,2,x,-1.4,x,x
CC(C)C(=O)Nc1nnc(SCC(=O)NCc2cccs2)s1,-5,77*,-0.029,x,-7
C/C(=N\Nc1nc2c(s1)CCCC2)c1ccc(Cl)cc1,-8,72*,x,x,46
Cc1cccn2c(=O)c3cc(C#N)c(=N)n(CCCN4CCOCC4)c3nc12,x,x,0.015,0.42,89*
Cc1ccccc1Cn1c(=O)n(CC2CCC(C(=O)NCCc3ccccc3)CC2)c(=O)c2ccccc21 (stereo not given),66*,-1,0.19,x,11
CC12CCC(C(=O)NNc3ccccc3)(C(=O)C1=O)C2(C)C (stereo not given),-3,x,1.5,x,x
O=c1c2c3c(sc2n(CCN2CCOCC2)c(=O)n1Cc1ccco1)CCCCC3,-53,-12,-0.46,x,24
Cc1ccc(C)c(NC(=S)NNC(=O)c2csc3c2CCC(C)C3)c1 (stereo not given),-40,13,21*,1.5,10
O=c1c2ccccc2n2c(-c3ccc(C(F)(F)F)cc3)nnc2n1Cc1ccccc1,31,26,-0.72,x,15
CCOC(=O)C1=NOC(C(=O)NN(C)c2ncc(C(F)(F)F)cc2Cl)C1 (stereo not given),-20,-11,1.7,-0.73,-4
O=C(Cn1cnc2c(nnn2Cc2ccc(F)cc2)c1=O)Nc1ccccc1,4,x,-0.047,x,x
CCc1ccc(OCCCC(=O)NCc2ccccc2)cc1,15,-1,-0.89,-0.55,-3
Fc1cccc(F)c1CN1CCN(c2ncccn2)CC1,-41,-9,x,x,0
Cc1ccc(S(=O)(=O)c2cnc(-c3ccccc3)nc2N2CCN(C)CC2)cc1,3,25,0.24,-0.51,11
CCN1C(=O)/C(=C/c2nc3ccccc3c(=O)[nH]2)c2ccccc21,-15,-2,0.12,-0.56,99*
CCN(Cc1ccccc1)c1ccc(/C=N/NC(=O)c2cccc(S(=O)(=O)N3CCOCC3)c2)cc1,-96,6,-0.41,-1.6,91*
CC(NCC(c1ccco1)N1CCCCC1)C(=O)NC1CCCC1 (stereo not given),20,9,0.023,0.11,3
SMILES,Calpain2 inh,WT yeast gro inh,KCC2 mod,ROMK mod,Lmaj promast
CCOc1ccccc1OCC(=O)Nc1nc2ccccc2[nH]1,6,5,-0.55,0.017,3
CCOC(=O)Cc1csc(NC(=S)NC(=O)c2ccccc2)n1,14,23,52*,-0.28,-7
CC(C)CCNC(=O)C1CCN(C(=O)N(C)C)CC1,6,0,0.81,x,1
O=C(C(Cc1ccc(Cl)cc1)NS(=O)(=O)c1ccccc1)N1CC[C@@]2(O)CCCC[C@H]2C1 (stereo not given in full),-41,16,-0.018,x,51*
CCc1cccc(OCCCCNCCO)c1,28,15,0.042,-0.33,91*
Oc1ccc(/C=N/Nc2ccc3ccccc3c2)c(O)c1,-62,49,0.021,-0.016,85*
NC(=O)c1ccc[n+](CC(=O)OCCC23CC4CC(CC(C4)C2)C3)c1,18,-4,-0.066,-0.27,-3
CN1/C(=C\C(=O)CN2C(=O)NC3(CCCCCC3)C2=O)C(C)(C)c2ccccc21,-266,25,-3.6*,-2.8*,96*
CC(NC(=O)c1ccc(Br)cc1)c1ccccc1 (stereo not given),-11,42,0.77,-0.14,-2
Cc1cccc(CN(C(=S)Nc2c(C)cccc2C)c2cccnc2)c1,15,15,-0.71,-0.39,87*
Cc1c(C(=O)N(C)C)sc2nc(-c3ccccn3)[nH]c(=O)c12,-56,5,0.22,-0.46,30
C#CC1(NC(=O)NC(C)C)CCCCC1,17,4,0.81,1.6,-6
CC1CCCN(CCCOc2ccc(Br)cc2Cl)C1 (stereo not given),-10,18,0.2,-0.76,89*
O=C(CNC(=O)c1ccc(S(=O)(=O)N2CCCC2)cc1)N/N=C/c1ccccc1,5,-9,-0.21,0.18,87*
Cc1ccc(S(=O)(=O)N2CCC(C(=O)N[C@@H](Cc3ccccc3)C(=O)O)CC2)cc1,12,-9,-0.4,x,54*
Cn1c(C(=O)N2CCc3ccccc3C2)cc2oc3ccccc3c21,14,66*,-1,0.97,-7
CCN(Cc1ccncc1)C(=O)c1ccc2c(c1)S(=O)(=O)c1ccccc1C2=O,-11,-2,0.22,-0.38,-12
Cc1cc(NS(=O)(=O)c2ccc(NC(=S)NC(=O)c3ccccc3)cc2)no1,14,6,0.043,0.16,66*
COc1ccccc1N(Cc1cc(=O)[nH]c2ccccc12)C(=O)c1cccc([N+](=O)[O-])c1,-21,x,-2.3,x,x
CCC(C)C(=O)Nc1cccc(SC)c1 (stereo not given),18,-23,0.7,0.046,9
O=C(NCCN1CCN(Cc2ccccc2Cl)CC1)Nc1ccccc1,-18,0,0.035,x,82*
CCOC(=O)CNc1nc(Cl)nc(NC(C)(C)C)n1,-1,-1,0.12,-0.024,-2
Oc1ccc(/C=N/Nc2cc(N3CCCC3)nc(N3CCCC3)n2)cc1,-68,63*,0.85,0.66,13
CN(C)CCOC(=O)c1ccc2c(c1)S(=O)(=O)c1ccccc1C2=O,9,x,0.58,x,x
COc1ccccc1N(C)S(=O)(=O)c1ccc(C(=O)OCC(=O)N2CCC2)cc1,3,-12,-0.26,0.11,83*
CC1CN(CCOc2ccc(Cl)cc2Cl)CC(C)O1 (stereo not given),-18,22,-0.18,0.36,40
COCCCNC(=S)N1CCCN(c2nc3c(C)c(C)ccc3cc2C#N)CC1,-90,69*,-0.54,-0.71,7
CC1CN(C2CCN(S(=O)(=O)c3ccc(F)cc3)CC2)CC(C)O1 (stereo not given),4,43,1.6,1.1,91*
CCOC(=O)C1(CCCc2ccccc2)CCN(Cc2nccn2CC)CC1,25,59*,-0.58,0.67,75*
CC1CC(C)CN(S(=O)(=O)c2ccc(C(=O)Nc3sccc3C(N)=O)cc2)C1 (stereo not given),-185,3,-0.066,x,14
